# Test results: PubChem BioAssay AID463173 (ICCB-Longwood Screening Facility, Harvard Medical School, 2010)
# The campaign covered roughly 52,000 compounds. About 4,300 (8.3%) were called active. This is one part of a sample in which actives are shown more often than they occur. No stated cut-off is given here; in the data, active means survival mostly below about 52% (no sharp cut-off); inactive means mostly above about 56%.
# Test system: DeltatarO mutant
# Assay: growth inhibition of S. aureus wild type versus tarO mutant, primary screen, teichoic acid synthesis inhibitors, RN4220, OD600 (AID 463173)
# Conditions: OD600, 18 h, stronger effect = lower value, screened at 18.75 µg/mL (by protocol)
row,SMILES,survival
1,CCc1nn(CC(=O)N2CCN(c3cccc(C)c3C)CC2)c(=O)c2cc3sccc3n12,134% (inactive)
2,Cc1ccccc1CNC(=O)c1ccc2nc(SCc3ccc(F)cc3)n(C)c2c1,60% (inactive)
3,Cc1nc2ccn(Cc3cccs3)c(=O)c2cc1C(=O)N1CCN(c2ccc(F)cc2)CC1,131% (inactive)
4,CCOC(=O)c1c(NC(=O)c2cc3nc(-c4ccc(OC)cc4)cc(C(F)(F)F)n3n2)sc2c1CCC(C)C2 (stereo unspecified),95% (inactive)
5,CC1CN(C(=O)CCC(=O)Nc2cc(F)ccc2F)c2ccccc2S1 (stereo unspecified),51% (inactive)
6,CC1(C)CC(NC(=O)CCCC(=O)O)CC(C)(C)N1,81% (inactive)
7,CC(=O)Nc1nc2n(n1)C(c1ccc(F)cc1)C=C(c1ccc(Cl)cc1)N2 (stereo unspecified),59% (inactive)
8,COC(=O)C1C(=O)NC(S)=C(C#N)C1c1ccccc1Cl (stereo unspecified),89% (inactive)
9,CC(C)CSc1nnc(-c2ccccc2)c(-c2ccccc2)n1,-8% (active)
10,COc1ccccc1-c1cc2nc(C)c(CCC(=O)Nc3ccc(Br)c(C)c3)c(C)n2n1,67% (inactive)
11,Clc1cccc(-c2ccc(CNCCSc3nnnn3-c3ccccc3)o2)c1,30% (active)
12,Cc1ccc(NC(=O)c2c(NC(=O)Cc3ccccc3)sc3c2CCCC3)cc1,28% (active)
13,COc1ccc(F)cc1S(=O)(=O)NCCc1sc2nc(-c3ccc(F)cc3)nn2c1C,90% (inactive)
14,O=S1(=O)CCC(N2C(=S)SC3CS(=O)(=O)CC32)C1 (stereo unspecified),96% (inactive)
15,CCOC(=O)c1cc2c(=O)n3ccccc3nc2n(CCCOC)c1=NC(=O)c1c(-c2c(F)cccc2Cl)noc1C,54% (inactive)
16,COc1ccc(NC(=O)c2ccc(CN3C(=O)CCn4nc(C)cc43)cc2)c(OC)c1,99% (inactive)
17,O=C1CC(c2ccccc2)Cc2[nH]c(=O)c(C(=O)Nc3ccc(F)cc3)cc21 (stereo unspecified),101% (inactive)
18,O=C(NC1CCCCC1)c1cc2c(Cl)nc3ccccc3c2s1,80% (inactive)
19,Cc1ccc(C)c(NC(=O)Cn2cc(S(=O)(=O)N3CCCC3)c(S(=O)(=O)N3CCCC3)c2)c1,94% (inactive)
20,COc1ccc(-c2nc(CS(=O)(=O)CC(=O)NCc3ccccc3Br)c(C)o2)cc1,41% (active)
21,O=C(O)c1ccc(N=NN2CCCCC2)cc1,75% (inactive)
22,Cc1ccc2nc(NCc3ccc(F)cc3)c3nncn3c2c1,121% (inactive)
23,Cc1ccccc1NC(=O)c1c(NC(=O)c2ccco2)sc2c1CCC(C(C)(C)C)C2 (stereo unspecified),74% (inactive)
24,CCc1ccc2oc(-c3cccc(NC(=O)C(C)(C)Oc4ccc(Br)cc4)c3)nc2c1,36% (active)

row,SMILES,survival
1,CCOc1cc(-c2ccc(OC(=O)c3ccc(OC)cc3)c(OC)c2)cc(=O)c2c(C)oc(C)c12,41% (active)
2,Oc1ccccc1-c1nc(/C=C/c2ccccc2)nn1-c1ccccc1,7% (active)
3,CC(C)Oc1ccc(CNC(=O)c2ccc(CS(=O)c3cccc(Cl)c3)o2)cc1 (stereo unspecified),52% (active)
4,Cc1cn(C)c(CC(=O)N2CCN(c3ccccc3F)CC2)c1C(=O)O,89% (inactive)
5,CSc1cccc(NC(=O)Cn2ncn3c(cc4ccccc43)c2=O)c1,65% (inactive)
6,Cc1ccc(CCNc2ncnc3onc(-c4ccc(F)cc4)c23)cc1,83% (inactive)
7,Cc1ccc(-c2nc(CS(=O)CC(=O)N3CCN(c4ccccc4)CC3)c(C)o2)cc1 (stereo unspecified),62% (inactive)
8,CCc1ccc2oc(-c3ccc(NC(=O)c4cc(OC)c(OC)c(OC)c4)cc3)nc2c1,57% (inactive)
9,Cc1nc(N2CCN(C(=O)c3ccco3)CC2)c2c3c(sc2n1)CC(C(C)(C)C)CC3 (stereo unspecified),77% (inactive)
10,COc1ccc(CCNC(=O)CCc2cn(Cc3ccc(C)cc3)c3ccccc23)c(OC)c1OC,52% (inactive)
11,Cc1ccc(NS(=O)(=O)c2c(C)nc3sccn3c2=O)c(Cl)c1,132% (inactive)
12,Cc1cc(C)cc(OCC(=O)N2CCC(c3nc4ccccc4s3)CC2)c1,85% (inactive)
13,COCC[N+]1(C)CCCCC1,84% (inactive)
14,CCOc1ccc(OCC)c(NC(=O)c2cc(-c3cccs3)nc3ccccc23)c1,85% (inactive)
15,COC(=O)NCC(c1cccnc1)N1CCN(c2ccc(F)cc2)CC1 (stereo unspecified),83% (inactive)
16,Cc1oc2ncn(CC(C)C)c(=O)c2c1C(=O)Nc1cccc(C(F)(F)F)c1,-1% (active)
17,O=c1c2sc3ccccc3c2n(Cc2ccc(Cl)cc2)c(=O)n1Cc1ccco1,83% (inactive)
18,COc1ccc(NC(c2ccc(F)cc2)c2nnc(-c3ccccc3Cl)o2)cc1Cl (stereo unspecified),78% (inactive)
19,Cc1ccc(C)c(N2CCN(C(=O)c3cc4c(=O)n(Cc5ccccc5)ccc4nc3C)CC2)c1,78% (inactive)
20,COc1ccc(OC)c(NC(=O)C2CCN(S(=O)(=O)c3ccc(C)cc3)CC2)c1,50% (inactive)
21,COc1ccc(NC(=O)c2nc(SCc3ccc(F)cc3)ncc2Cl)cc1,69% (inactive)
22,Cc1ccc2c(=O)cc(C(=O)Nc3ccc(S(=O)(=O)Nc4ncccn4)cc3)oc2c1C,76% (inactive)
23,COc1ccc(OC)c(CCNC(=O)c2csc3c2CCCCC3)c1,44% (active)
24,Cc1nn(C)c2c1c(-c1ccccc1)cc(=O)n2Cc1c(F)cccc1Cl,-5% (active)

row,SMILES,survival
1,CN(C)c1ccc(C(CNC(=O)COc2ccc(Cl)cc2)N2CCOCC2)cc1 (stereo unspecified),55% (inactive)
2,COc1cccc(C(=O)Nc2c3c(nn2-c2ccc(C)cc2C)CS(=O)(=O)C3)c1OC,116% (inactive)
3,CC(=O)c1ccc(N2CCN(S(=O)(=O)c3ccc4c(c3)C(C)(C)C(=O)N4)CC2)cc1,64% (inactive)
4,COc1ccc(-c2cc(C(F)(F)F)nc(SCC(=O)NCCc3ccccc3)n2)cc1,121% (inactive)
5,CCc1cccc(C)c1NC(=O)C1CCN(c2nnc(C)c3c(C)n(-c4ccccc4)nc23)CC1,77% (inactive)
6,CCn1c(SCC(=O)OC)nnc1-c1ccc(O)cc1,99% (inactive)
7,CCOC(=O)c1c(S(=O)(=O)NCC(=O)N2CCN(c3cccc(Cl)c3)CC2)c(C)n(C)c1C,86% (inactive)
8,COc1cccc(C(=O)COC(=O)c2cc(-c3cccs3)nc3ccccc23)c1,54% (inactive)
9,CCc1ccc(C(=O)c2cn(CC(=O)Nc3ccc4c(c3)OCCO4)c3ccc(CC)cc3c2=O)cc1,72% (inactive)
10,O=C(COc1ccccc1-c1nc(-c2ccccc2)no1)Nc1ccccc1[N+](=O)[O-],31% (active)
11,CCC1CN(S(=O)(=O)c2cc(-c3cc(C)no3)ccc2C)c2cc(Cl)ccc2O1 (stereo unspecified),75% (inactive)
12,Cc1ccc(C)c(NS(=O)(=O)c2cc3c(cc2Cl)NC(=O)CO3)c1,85% (inactive)
13,CCOc1ccccc1OCCCn1c(-c2ccc(Cl)cc2)nc2ccccc2c1=O,42% (inactive)
14,CSc1ncc(Cl)c(C(=O)NCc2ccc(C)cc2)n1,84% (inactive)
15,CCOc1ccc(-c2cc(C(=O)NCCc3ccc(Cl)cc3)c3ccccc3n2)cc1,81% (inactive)
16,O=S(=O)(NCc1csc(-c2ccccc2)n1)c1ccccc1,70% (inactive)
17,Cc1ccc(C(C(=O)NC2CCCCC2)N(C(=O)Cc2c[nH]c3ccccc23)C2CC2)o1 (stereo unspecified),94% (inactive)
18,O=C(CCC1N=C2c3ccccc3N=C(SCc3ccccc3F)N2C1=O)NCc1ccc(F)cc1 (stereo unspecified),69% (inactive)
19,O=C(Cn1ccn(-c2ccc(F)cc2)c(=O)c1=O)Nc1ccc(F)cc1,60% (inactive)
20,COc1cccc(CNC(=O)c2cc(S(=O)(=O)N3CCCCC3)cn2C)c1,0% (active)
21,COc1cccc(C(=O)NCC(=O)OCc2cc(=O)n3nc(C)sc3n2)c1,116% (inactive)
22,COc1ccc(-c2cc(C(=O)Nc3ccn(Cc4ccc(C)cc4)n3)no2)cc1OC,57% (inactive)
23,COCCCNC(=O)c1ccc(-n2c(-c3ccccc3)cc3c2CCCC3)cc1,70% (inactive)
24,COCCCNc1ncnc2c1cnn2-c1ccc(F)cc1,86% (inactive)

row,SMILES,survival
1,CCc1ccc(C(=O)c2cn(CC(=O)NCc3ccc(C)cc3)c3nc(C)ccc3c2=O)cc1,98% (inactive)
2,CC(C)c1ccc(NC(=O)Cn2c(=O)n(CCc3ccccc3)c(=O)c3ccccc32)cc1,82% (inactive)
3,COc1cc(C2CC(=O)N(Cc3ccc(F)cc3)c3ccccc3S2)cc(OC)c1OC (stereo unspecified),75% (inactive)
4,CCOC(=O)c1cnc(SCC)[nH]c1=O,41% (active)
5,Cc1ccc(-n2ncc(C(=O)NCc3ccco3)c2C2CCN(C(=O)OC(C)(C)C)CC2)c(C)c1,25% (active)
6,Cc1cc(C)c(S(=O)(=O)N2CCN(Cc3ccc4c(c3)OCO4)CC2)cc1C,13% (active)
7,O=C(NCc1cccc(F)c1)c1ccc(NC(=O)c2nsc3ccccc23)cc1,-2% (active)
8,Cn1c(SCc2ccccc2Cl)nc(=O)c2c1NC(=O)CC2c1cc(F)ccc1F (stereo unspecified),45% (inactive)
9,Cc1ccc2oc(=O)n(CCNC(=O)Nc3ccccc3Cl)c2c1,72% (inactive)
10,Cn1nnnc1SCCNCc1ccc(OCc2ccc(Cl)cc2)cc1,68% (inactive)
11,COc1ccc(CNC(=O)c2cc3cccc4c3n2CC(C)S4)c(OC)c1 (stereo unspecified),122% (inactive)
12,Cc1ccc(Sc2c(C)nn(C(=O)c3ccc(Br)cc3)c2C)cc1,16% (active)
13,COc1ccc(C2C=C(c3ccccc3)Nc3nc(NS(=O)(=O)c4ccccc4)nn32)cc1 (stereo unspecified),25% (active)
14,Cc1ccc(-n2nc(CO)c(C(=O)NCc3cccs3)n2)cc1,92% (inactive)
15,CCC1CN(C(=O)NCc2ccc(C)cc2)c2cc(C)ccc2O1 (stereo unspecified),54% (inactive)
16,COc1ccc(C(c2c(C)n(C)n(-c3ccccc3)c2=O)c2c(C)n(C)n(-c3ccccc3)c2=O)cc1O,84% (inactive)
17,COc1ccc(-c2cc(C(F)(F)F)nc(SCCC(=O)N3CCN(C)CC3)n2)cc1,114% (inactive)
18,COc1cc2c(cc1OC)C(COc1ccc3c(C)cc(=O)oc3c1)N(C(=O)Cc1ccc(F)cc1)CC2 (stereo unspecified),80% (inactive)
19,Cc1c(C(=O)O)oc2c1-c1nn(Cc3ccccc3Cl)cc1CC2,80% (inactive)
20,CCc1ccc(CNC(=O)CN2C(=O)C3CCCCN3c3ccc(C(=O)N4CCCC4)cc32)cc1 (stereo unspecified),75% (inactive)
21,CCOc1ccccc1-c1cc(C(=O)N/N=C(\C)c2ccco2)[nH]n1,85% (inactive)
22,Cc1c(Cl)ccc2sc(N3CCN(C(=O)CS(=O)(=O)c4ccccc4)CC3)nc12,106% (inactive)
23,COc1ccc(CNC(=O)C(=O)Nc2c3c(nn2-c2ccccc2)CSC3)cc1,86% (inactive)
24,COc1ccc(C(=O)Nc2ccc3oc(-c4ccc(OC)cc4)nc3c2)cc1,60% (inactive)
